Among all 320,000 compounds or so, about 22,000 (6.9%) were called active. Entries that show only a call come without a potency. Not shown: some 27% with an inconclusive outcome. The sample holds actives, similar compounds and a random draw of the others, so the mix is not that of the screen. Calls come from the whole dose curve; as a rule, active = well fitted inhibition curve with a large enough effect; inconclusive = small, poorly fitted or top-dose-only effect, or another doubt; inactive = no such curve, though single readings can be large or run the other way.
Potency is the fitted concentration of half-maximal effect.

The nature of this assay: Primary qHTS for delayed death inhibitors of the malarial parasite plastid, 96 hour incubation. The note with it: P. falciparum luciferase reporter growth; series mostly up to 28.7 µM. In a few lines: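 Plates of compound plus infected erythrocytes (2% hematocrit, 0.05% parasitemia final) incubate 96 hours, 37 C, 5% CO2. Detection reagent added; reduced luminescence from the parasites' luciferase reporter flags inhibition.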
For `Cc1nc(-c2ccc(Cl)cc2)sc1C1(C)CC(c2ccccc2F)=NO1` (configuration not stated), the Potency entry is “inactive”. `CCC(CC)c1nnc(NC(=O)C2CCN(C(=O)c3ccco3)CC2)s1`: the Potency entry is “inactive”. For the compound `COC(=O)C1=CN(c2ccc(F)c(F)c2)C=C(C(=O)OC)C1c1ccc([N+](=O)[O-])cc1`, the Potency entry is “inactive”.

As for `CCC(C(=O)N1CCN(S(=O)(=O)c2sc(C(=O)O)c(C)c2C(=O)O)CC1)c1ccccc1` (configuration not stated), the Potency result is “inactive”. Turning to `NC1=NC[C@@H](Cc2ccc(O)cc2)N1CC1CCCCC1`, the Potency is 2.33 µM (active). For `COC(=O)c1c(C)oc(C)c1S(=O)(=O)Nc1ccc(C(C)C)cc1`, the Potency entry is “inactive”. Consider `Cc1nc2cc3c(cc2s1)OCO3`, for which the Potency result was “inactive”. Same read-out and setting: the entry for `N#Cc1ccc(C(=O)OCC(=O)NC(=O)NC2CCCCC2)cc1` is “inactive”; for `COc1cc(/C(=C/c2ccccc2)c2ccccc2)c2c(c1)oc1ccccc12` it is 13.1 µM (active); for `CC(Oc1cc2oc(=O)c3c(c2cc1Cl)CCCC3)C(=O)NCc1ccncc1` (configuration not stated) it is “inactive”. As for `O=C(Nc1ccccc1Cl)Nn1cnnc1`, the Potency result is “inactive”. As to `Cc1cccc(C(=O)OC(C)CN2CCN(C)CC2)c1` (configuration not stated), the Potency result was “inactive”.

Take `Cc1cccn2cc(-c3cccc(S(=O)(=O)N4CCCCC4)c3)nc12`: the Potency result was “inactive”. Still for that read-out and setting: to `O=C(CSc1nc(Nc2ccccc2)nc(N2CCOCC2)n1)Nc1cc(Cl)ccc1O` belongs 5.22 µM (active); to `COC(=O)c1ccccc1NC(=O)C1CCN(C(=O)N2CCOc3ccccc32)CC1`, “inactive”. Same read-out and setting: to `CC(CCn1cccn1)NC(=O)CCc1nnc(CCc2ccccc2)o1` (configuration not stated) belongs “inactive”; to `N/C(=N\OC(=O)COc1ccc([N+](=O)[O-])cc1)c1ccc(Br)cc1`, “inactive”. As to `CC1CC(C)CN(S(=O)(=O)c2ccc(C(=O)NN3CCOCC3)cc2)C1` (configuration not stated), the Potency entry was “inactive”. For `CN(C)P(=S)(Nc1ccccc1)C(Cl)(Cl)Cl` (configuration not stated), the Potency was 8.28 µM (active). Still for that read-out and setting: the entry for `CCC(=O)Nc1ccc(Nc2nc(Cl)nc(Nc3ccc(NC(=O)CC)cc3)n2)cc1` is “inactive”; for `COc1ccc(C(=O)CCc2ccccc2O)c(OC)c1` it is “inactive”. In the case of `O=C(Nc1ccc(F)cc1)C1CCN(C(=O)c2ccc([N+](=O)[O-])cc2)CC1`, the activity change, negative = inhibition was 31.7% [at 5.75 µM] (inactive). On to `CCOc1ccc2c(c1)c(=O)c(S(=O)(=O)c1ccc(C)cc1)cn2CC`, for which the Potency entry was “inactive”. For `CCc1cc(=O)oc2c(C)c(OCC(=O)NCCN3CCOCC3)ccc12`, the Potency result was “inactive”. `CCN(CC)CCCNC(=O)COc1ccc2oc3c(c2c1)CCCC3`: the Potency result was “inactive”. As to `CN1C/C(=C/c2cccs2)C(=O)/C(=C\c2cccs2)C1`, the Potency result is “inactive”. As for `CC1(C)COC(c2cccn2Cc2ccccc2Cl)=N1`, the Potency is 9.28 µM (active). Turning to `Cc1ccc(NC(=O)Cn2nnc(C(=O)NCc3ccco3)c2N)c(C)c1`, the Potency entry was “inactive”. Regarding `Cc1c(Cl)cccc1NC(=O)[C@@]1(CC(=O)O)CC(/C=C/c2ccccc2)=NO1`, the Potency result is “inactive”. On the same count and under the same terms, to `COC(=O)c1sc(N)c(C(=O)OC)c1COC(=O)CNS(=O)(=O)c1ccc(C)cc1` belongs “inactive”. On the same count and under the same terms, the figure for `COc1ccc(CCc2nnc(CCC(=O)NCc3cnn(-c4ccccc4C)c3)o2)cc1` is 9.28 µM (active); for `O=C(NCCCN1CCOCC1)c1ccc2c(c1)N(Cc1cccc(F)c1)C(=O)c1ccccc1S2` it is “inactive”; for `Cc1cc(C)c(S(=O)(=O)c2cc(F)ccc2C)c(=O)[nH]1` it is “inactive”. Turning to `COc1ccc(S(=O)(=O)N2CCCCC2)cc1Br`, the Potency result is “inactive”. For `Cc1cc(C)nc(-n2nc(C)cc2NC(=O)c2ccc(F)cc2F)n1`, the Potency is 9.28 µM (active). Regarding `O=C(CN1CCC(NC(=O)Nc2ccccc2)CC1)Nc1cccc([N+](=O)[O-])c1`, the Potency result is “inactive”.

On to `COC(=O)c1c(NC(=O)C(=O)N2CCCCC2)sc2c1CC(C)(C)OC2`, for which the Potency result was “inactive”. Consider `Cc1onc(-c2c(F)cccc2Cl)c1C(=O)N(C)CC(=O)Nc1cccc(F)c1`, for which the Potency result is “inactive”. As for `Cc1ccc(NC(=O)COc2ccc(/C=C3/NC(=O)NC3=O)cc2)cc1`, the Potency entry was “inactive”. Regarding `Cc1cc(OCC(=O)N2CCN(c3ncccn3)CC2)ccc1Cl`, the Potency entry was “inactive”. As for `N#Cc1cccc(NC(=O)CN2CCCCCC2)c1`, the Potency entry is “inactive”. For `Cc1ccc(OCC(=O)N2CCN(S(=O)(=O)c3ccc(Cl)s3)CC2)cc1C`, the Potency was 9.28 µM (active). The same measure, in the same setting: the entry for `CC12CCC(C(=O)N(c3cccc(Cl)c3)C1=O)C2(C)C` (configuration not stated) is “inactive”; for `COc1ccc(C(C(=O)NC2CCCCC2)N(C(=O)c2snc(C(N)=O)c2N)c2ccccc2OC)cc1` (configuration not stated) it is “inactive”.

Consider `Cc1c(C)c2ccc(OCC(=O)N3CCC(C(=O)O)CC3)c(C)c2oc1=O`, for which the Potency result was “inactive”. `C/C(=N\NC(=S)NCc1ccccc1)C1CCCCC1`: the Potency was 6.57 µM (active). Still for that read-out and setting: the entry for `COc1ccc(C2=NOC(COC(=O)c3ccc4ccccc4n3)C2)cc1` (configuration not stated) is “inactive”; for `COc1ccc(CN2CCCC(C(=O)N3CCCCC3)C2)cc1` (configuration not stated) it is “inactive”; for `CC[N+](CC)(CC)CCCCCCCCCC[N+](CC)(CC)CC` it is 0.37 µM (active). Same read-out and setting: to `COc1cc(C2NC(=O)NC(c3ccccc3)=C2C(C)=O)c(Br)cc1OCC(N)=O` (configuration not stated) belongs “inactive”. In the case of `CCOC(=O)c1[nH]c2ccc(OC)cc2c1NC(=O)N1CCOCC1`, the Potency is 14.7 µM (active). `Cc1nc2cc(NC(=O)Nc3cccc(F)c3)ccc2n1C`: the Potency result is “inactive”. `Cc1c(C)n2c(SCC(=O)N3CCCC3)nnc2[nH]c1=O`: the Potency entry was “inactive”. Regarding `Cc1ccc(C)c(N2CCN(S(=O)(=O)c3c(C)[nH]c(C)c3C(=O)N3CCCC3)CC2)c1`, the Potency entry was “inactive”. As to `COc1ccccc1NC(=O)CSc1nnc(Cn2nnc(-c3ccccc3)n2)n1-c1ccccc1`, the Potency was 7.38 µM (active). In the case of `CCCCn1c(N)c(N(CC)C(=O)c2ccccc2C(F)(F)F)c(=O)[nH]c1=O`, the Potency result was “inactive”.

As to `COc1ccc(N2CCN(C(=O)c3ccc(N4CCCCS4(=O)=O)cc3)CC2)cc1`, the Potency entry is “inactive”.

With `CCOc1ccccc1NC(=S)N1CCN(c2cccc(C)c2C)CC1`, the Potency is 1.65 µM (active). Take `CCOc1cccc(-c2nn3c(-c4ccccn4)nnc3s2)c1`: the Potency was 8.28 µM (active). Turning to `CCN(CC(=O)Nc1c(F)cccc1F)C(=O)c1cnc(C)cn1`, the Potency entry was “inactive”.

In the case of `COc1ccc(-c2cnc(SCCNC(=O)c3ccc4c(c3)OCO4)[nH]2)cc1`, the Potency result was “inactive”.

`CC1CCCC(C)N1C(=O)COC(=O)COc1ccccc1C#N` (configuration not stated): the Potency result is “inactive”. `O=C(CNCc1cccs1)Nc1cc(S(=O)(=O)N2CCCC2)ccc1Cl`: the Potency result was “inactive”. On the same count and under the same terms, the entry for `Cc1nc(NC(=O)c2ccc3c(c2)OCCO3)ccc1Br` is “inactive”; for `CC(C)(C)N(CC#CCC(O)(c1ccccc1)C1CCCC1)CCO` (configuration not stated) it is “inactive”. With `Cc1cnc(NC(=O)c2ccc(Cl)nc2)s1`, the Potency result was “inactive”. For the compound `Cc1ccc(CNC(=O)C2CCCN2S(=O)(=O)c2ccc3c(c2)C(C)(C)C(=O)N3C)cc1` (configuration not stated), the Potency is 1.47 µM (active).

For `COCCNC(=O)COc1ccc(C)c(C)c1`, the Potency entry is “inactive”. In the case of `COc1ccccc1CNC(=O)C1CCN(C(=O)[C@@H]2Cc3ccccc3CN2)CC1`, the Potency result was “inactive”. With `COc1ccc(CNc2nnnn2C)cc1`, the Potency result is “inactive”.

Consider `CN(Cc1ccc(F)cc1)C(=O)COc1ccc2ccccc2c1`, for which the Potency result was “inactive”. For the compound `CCOC(=O)c1c(C)[nH]c(C(=O)NCCN2CCOCC2)c1C`, the Potency entry was “inactive”. As for `CCCCC(c1nnnn1CS(=O)(=O)c1ccc(C)cc1)N1CCC(C(N)=O)CC1` (configuration not stated), the Potency entry is “inactive”. The same measure, in the same setting: to `COc1cc(N=Cc2c(O)c3ccccc3oc2=O)c(OC)cc1Cl` belongs “inactive”. The same measure, in the same setting: the figure for `Cc1cccc(OP(=O)(Oc2cccc(C)c2)OC(c2ccccc2)C(F)(F)F)c1` (configuration not stated) is 13.1 µM (active); for `Cn1nc(C(C)(C)C)c([N+](=O)[O-])c1C(N)=O` it is “inactive”. With `Cc1ccsc1C(=O)NCCc1ccco1`, the Potency result is “inactive”. `Cc1ccc(NS(=O)(=O)c2cc3c(cc2C)NC(=O)CO3)cc1`: the Potency result was “inactive”. Consider `COc1cccc(N(C(=O)C2COc3ccccc3O2)C(C(=O)NC2CCCCC2)c2ccc(O)cc2)c1` (configuration not stated), for which the Potency result is “inactive”. Take `CCCS(=O)(=O)N1CCN=C1SCc1cccc(F)c1`: the Potency entry was “inactive”.

Turning to `O=c1ccc2cc(S(=O)(=O)NCCCc3ccccc3)ccc2[nH]1`, the Potency entry was “inactive”. On to `COc1cccc2cc(C(N)=O)/c(=N\NC(=O)c3ccccc3)oc12`, for which the Potency entry was “inactive”. For the compound `c1n[nH]c(NCc2ccc3c(c2)OCO3)n1`, the activity change, negative = inhibition is 2.18% [at 5.75 µM] (inactive). As for `O=C(CCNC(=O)c1ccc(Br)cc1)NCCCc1ccccc1`, the Potency entry was “inactive”. Still for that read-out and setting: to `CC1CCCCN1C(=S)NCc1ccccc1` (configuration not stated) belongs “inactive”; to `O=c1c(-c2cccc(Cl)c2)c[nH]n1-c1ccccc1`, 7.38 µM (active). Take `O=C(CSc1nc2ccccc2o1)N/N=C/c1ccccc1C(=O)O`: the Potency entry is “inactive”. Same read-out and setting: the entry for `C=C(C)COc1ccc(-c2ncncc2-c2ccc(OC)cc2)c(O)c1` is “inactive”.

With `COc1cc(NC(=O)N2CCOCC2)cc(OC)c1`, the Potency entry is “inactive”.

Consider `COc1cccc(OCc2cc(/C=N/NC(=O)c3nc(Cl)c(Cl)c(N)c3Cl)ccc2OC)c1`, for which the Potency is 13.1 µM (active). On to `Cc1nn(CC(=O)Nc2ccc(F)cc2)c(=O)c2ccccc12`, for which the Potency result is “inactive”. For `Clc1ccc(Nc2ncnc3c2nnn3Cc2ccccc2)cc1`, the Potency entry is “inactive”.

For `Cc1ccc(S(=O)(=O)N(C)C)cc1NC(=O)COC(=O)/C=C/c1cccs1`, the Potency entry was “inactive”. Same read-out and setting: the figure for `C[N+]1(C)CCOC(O)(c2ccc(-c3ccc(C4(O)C[N+](C)(C)CCO4)cc3)cc2)C1` (configuration not stated) is 5.86 µM (active). Consider `CC(=O)c1ccc(NC(=O)c2cc(-c3cccs3)on2)cc1`, for which the Potency entry is “inactive”. Regarding `O=C(CN1CCOCC1)Nc1cc(Cl)ccc1Cl`, the Potency result was “inactive”. For `NNC(=O)CNC(c1ccccc1)c1cc(Cl)ccc1NC(=O)c1ccccc1` (configuration not stated), the Potency entry was “inactive”. As to `CC(=O)Nc1cccc(C(=O)OCN2C(=O)c3ccccc3C2=O)c1`, the Potency result is “inactive”.

`COc1ccc(OCC(=O)Nc2ccc(NC(=O)c3ccco3)c(C)c2)cc1`: the Potency result is “inactive”. On the same count and under the same terms, to `CCOC(=O)c1sc(=NC(=O)c2ccc(Br)cc2)n(C)c1C` belongs “inactive”; to `COc1cc2c(cc1OC)CN(C(=O)c1ccc(S(=O)(=O)N3CCCCCC3)cc1)CC2`, 0.465 µM (active).

Turning to `COc1ccc(-c2nc(CS(=O)(=O)CC(=O)NCc3cccc(Br)c3)c(C)o2)cc1`, the Potency entry is “inactive”.

Values taken from PubChem BioAssay AID504834 (National Center for Advancing Translational Sciences (NCATS), 2011).
